# This is one part of a sample in which hits are shown more often than they occur.
# Cruzain noTriton: inhibitors of Trypanosoma cruzi cruzain without detergent | P25779 | purified cruzain, Z-FR-AMC fluorescence, no detergent | Potency, µM, inactives show max response, negative = inhibition, hits mostly inhibitors | 2.3% of 200,000 active | AID 1476;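 further: plate controls were enzyme without inhibitor for no effect and buffer without enzyme for full effect; nearly all actives have a fitted effect of over 40% in size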
# Target sequence (P25779 123-467 limits assumed): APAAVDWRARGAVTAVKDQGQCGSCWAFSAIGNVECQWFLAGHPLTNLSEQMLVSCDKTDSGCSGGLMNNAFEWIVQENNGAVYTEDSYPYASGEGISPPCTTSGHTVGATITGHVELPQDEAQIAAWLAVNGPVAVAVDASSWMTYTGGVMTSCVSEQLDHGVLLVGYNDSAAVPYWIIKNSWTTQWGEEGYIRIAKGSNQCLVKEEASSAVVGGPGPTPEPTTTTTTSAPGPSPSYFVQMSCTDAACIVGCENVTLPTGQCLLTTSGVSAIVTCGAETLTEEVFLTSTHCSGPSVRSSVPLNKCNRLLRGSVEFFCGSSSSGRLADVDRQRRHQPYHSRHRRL
#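 Purified cruzain at 1.5 nM, pre-incubated 15 min with compound at room temperature in 100 mM sodium acetate pH 5.5, 5 mM DTT, 0.00005% Triton X-100. Reaction started with 2 uM Z-FR-AMC; AMC fluorescence increase over 60 s gives rate.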
# NS1 function inh: blocks influenza NS1 protein function | Potency, µM (series often up to 46.1 µM), inactives show at the top dose activity, positive = more growth | 0.4% of 270,000 active | AID 2326; calls by dose curve; further: actives are rising curves; nearly all actives have a fitted effect of over 50% in size
#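 Growth recovery, yeast-based: influenza A NS1 expressed in S. cerevisiae causes slow growth, and suppressors are detected by OD600. The parent strain without NS1 is used as positive control.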
# Cruzain Triton: cruzain (T. cruzi) inhibition with detergent; P25779; purified cruzain, Z-FR-AMC fluorescence, 0.01% Triton; Potency, µM, for the others: max response, negative = inhibition, actives largely listed as inhibitors; 0.43% of 200,000 active;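 further: plate controls were neutral wells for no effect and buffer without enzyme for full effect; nearly all actives have a fitted effect of over 40% in size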
#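 Detergent-containing run (0.01% Triton X-100) in acetate buffer pH 5.5 with 5 mM DTT: enzyme at 1.5 nM final, 15 min compound preincubation at room temperature, then 2 uM Z-FR-AMC substrate. Activity taken as 60 s fluorescence increase at 360/450 nm.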
# An asterisk follows results filed as active; ? = inconclusive; nt = not tested or not shown. Unless noted, the call rests on the fitted dose curve; in most records, active means well fitted curve in the direction sought with a large enough effect; inconclusive means small, poorly fitted or top-dose-only effect, or another doubt; inactive means no such curve, though single readings can be large; an effect the other way counts as inactive or inconclusive. Potency means the concentration at half of the fitted maximal effect.
SMILES,Cruzain noTriton,NS1 function inh,Cruzain Triton
COc1ccc(C(=O)N2CCC(c3c[nH]c4ccccc34)(c3c[nH]c4ccccc34)CC2)cc1,-15%,nt,-3%
O=C(Cn1cc(S(=O)(=O)N2CCN(c3ccccc3F)CC2)c2ccccc2c1=O)Nc1cccc(C(F)(F)F)c1,7.9µM*,nt,-2%
Cc1ccc(NC(=O)Cn2cc(S(=O)(=O)N3CCN(c4ccccc4F)CC3)c3ccccc3c2=O)cc1F,7.9µM*,nt,-2%
COc1ncnc2sc(-c3ccccc3)cc12,12%,-67%,-5%
CCCS(=O)(=O)c1nc(S(=O)(=O)c2ccc(C)cc2)c(NCc2ccco2)s1,0%,6%,-4%
Cc1ccc(-c2nnn(CC(=O)NCCC3=CCCCC3)n2)cc1,?,1%,8%
O=C(Nc1cccc(Cl)c1N1CCCC1)c1cccc(-c2cc3ccccc3oc2=O)c1,10µM*,11%,0%
CCc1ccc(S(=O)(=O)c2cnc(SCC(=O)Nc3ccc(OC)cc3OC)[nH]c2=O)cc1,16%,nt,-22%
O=C1CC(c2ccccc2)Cc2[nH]c(=O)c(C(=O)Nc3ccc(OC(F)(F)F)cc3)cc21 (stereo not given),1%,nt,-3%
Cc1cc(C(=O)CSc2n[nH]c(-c3ccccc3F)n2)c(C)n1Cc1cccs1,16µM*,2%,-8%
COc1ccc(-n2c(CCC(=O)O)ccc2-c2ccccc2)c(OC)c1,-7%,nt,-9%
CCOc1ccc(Nc2nc(-c3cccc(Cl)c3)c3c(n2)-c2ccccc2OC3)cc1,-1%,nt,-5%
COc1ccc([C@H]2c3cc(OC)c(OC)cc3C[C@@H](C)[C@@H]2C)cc1OC,?,nt,-10%
COc1ccc(Oc2ncc3ncc(=O)n(C[C@H]4CCCO4)c3n2)cc1,8%,nt,0%
Cn1cc(C(=O)N/N=C/C=C/c2ccccc2)ccc1=O,-6%,-4%,-9%
N#CNC(=Nc1ccc(F)cc1)SCc1ccccc1,25µM*,3%,2%
Cc1ccc(C2C3=C(CC(C)(C)CC3=O)Nc3[nH]c(=S)[nH]c(=O)c32)cc1 (stereo not given),-3%,8.9µM*,0%
O=S(=O)(C[C@H](O)C(Cl)(Cl)Cl)NNc1ccccc1,0%,-6%,-7%
Cc1cc(C)cc(-n2c(C)cc(/C=C3\C(=N)N4N=C(CC(C)C)SC4=NC3=O)c2C)c1,25µM*,3%,-7%
COC(=O)N1[C@H](C)C=C[C@]1(Cc1ccccc1)C(=O)NCc1ccc(N(C)C)cc1,-3%,nt,5%
COc1ccc(C2c3[nH]c4ccccc4c3CCN2C(=O)CCC2CCCC2)cc1 (stereo not given),16µM*,nt,4%
COc1ccc(Cl)cc1NC(=O)CSc1nc(N2CCOCC2)nc(N2CCOCC2)n1,nt,12%,nt
CCOC(=O)Cn1nnnc1CN(Cc1ccc(OC)cc1)Cc1cc2cc(C)ccc2[nH]c1=O,?,-33%,-8%
COc1cccc(CNC(=O)c2ccc(-c3nc(CS(=O)c4ccccc4)c(C)o3)cc2)c1 (stereo not given),26%,nt,-2%
COc1ccc(S(=O)(=O)N2CCN(Cc3ccc4c(c3)OCO4)CC2)cc1OC,-7%,nt,0%
SMILES,Cruzain noTriton,NS1 function inh,Cruzain Triton
CCOc1ccc2nc(NC3=NCN(Cc4ccco4)CN3)nc(C)c2c1,-4%,6%,-3%
CC(=O)c1ccc(N2CCN(c3ncnc4onc(-c5ccc(Cl)cc5)c34)CC2)cc1,3.2µM*,nt,-16%
CCOc1ccc2nc(NC3=NC(c4ccc(OC)cc4)CC(=O)N3)nc(C)c2c1 (stereo not given),?,?,8.9µM*
CC(=O)N1[C@H](Cc2ccccc2)C=C[C@]1(C)C(=O)O,-7%,nt,-1%
Nc1c(-c2nc(-c3ccc(F)cc3)cs2)c2ccccn2c1C(=O)c1ccc2c(c1)OCO2,-29%,nt,1%
COc1ccc2c(C)nc(Nc3nc(C)cc(=O)[nH]3)nc2c1,nt,-52%,nt
O=C(OCC1CCCO1)c1ccc2c(c1)N(Cc1ccccc1F)C(=O)c1ccccc1S2(=O)=O (stereo not given),12%,nt,-3%
O=C(Nc1ccc(Oc2ccccc2)cc1)c1ccc(F)c(S(=O)(=O)N2CCN(c3cccc(Cl)c3)CC2)c1,4µM*,nt,1%
CCn1c2ccccc2c2cc(NC(=O)CSc3nnc(-c4cccc(F)c4)o3)ccc21,?,4%,-10%
O=C(Cn1c(=O)n(Cc2ccc(C(=O)NCc3ccccc3Cl)cc2)c(=O)c2ccccc21)Nc1ccc(F)cc1,13µM*,nt,-2%
Cc1cc(=O)c2c(O)c3c(O)cc(=O)c4c3c3c(cc(O)c1c23)C(C)(C)C=4O,-3%,nt,1%
O=C(CN1CCN(c2ccc(O)cc2)CC1)Nc1cc([N+](=O)[O-])ccc1Cl,25µM*,17%,-24%
C=CCNC(=S)N/N=C/c1ccc(-c2cc(Cl)ccc2Cl)o1,7.9µM*,11%,1%
COc1ccc(NC(=O)CSc2ccc3c4c(cccc24)C(=O)c2ccccc2-3)cc1,13µM*,?,4%
COc1ccccc1NC(=O)c1ccc2nc(-c3ccccc3)c(-c3ccccc3)nc2c1,32µM*,2%,5%
O=C(CCCN1C(=O)S/C(=C\C=C\c2ccccc2)C1=O)Nc1ccc(C(=O)O)cc1,nt,5%,nt
Cc1ccc(CN(C(=O)c2ccc(OCC(C)C)cc2)c2ccccn2)o1,-3%,nt,-9%
COc1cccc(C(=O)c2c(N)c(-c3nc(-c4ccccc4)cs3)c3ccccn23)c1,10µM*,nt,-2%
CCOc1ccc(C(CC(=O)Nc2cc(C)c(Cl)cc2OC)N2Cc3ccccc3C2=O)cc1OC (stereo not given),-16%,nt,-2%
CCCC[C@@H](C=O)NC(=O)[C@H](CC(C)C)NC(=O)[C@H](CC(C)C)NC(C)=O,0.0032µM*,nt,?
COCCn1c(=O)c(-c2ccc(Cl)cc2)nc2cnc(Nc3ccccc3)nc21,3%,nt,0%
Cn1nnc(C(O)CNCc2cccs2)n1 (stereo not given),3%,-2%,3%
CCCCOC(=O)c1ccc(Nc2nc3ccccc3c3nnc(C)n23)cc1,?,nt,-3%
O=C(N/N=C/c1ccc([N+](=O)[O-])o1)c1cc(-c2cccc(Br)c2)nc2ccccc12,?,12%,-3%
Cc1cc(C)c(NC(=O)C(C)n2nnc3sc(-c4ccccc4)cc3c2=O)c(C)c1 (stereo not given),?,nt,4%
SMILES,Cruzain noTriton,NS1 function inh,Cruzain Triton
COc1ccc2c(c1)C(=O)[C@H](OC(=O)N[C@H](C)C1CCCCC1)[C@@H](c1ccc(OC)c(Br)c1)O2,-5%,nt,2%
Cc1c(C)n(Cc2ccccc2)c2ccc(C(=O)NCCc3ccccc3Cl)cc12,25µM*,nt,2%
COc1ccc(-c2csc(-c3c(N)c(C(=O)c4ccccc4)n4ccccc34)n2)cc1,?,nt,2%
CC(=O)c1ccc(NC(=O)CN2C(=O)/C(=C/C=C/c3ccccc3)SC2=S)cc1,10µM*,16%,-8%
CCCCCc1ccc(-c2ccc(OC)cc2)nc1,nt,-8%,nt
NC(=S)Nc1nc2ccccc2[nH]c1=O,?,1%,7.9µM*
O=C(Cn1c(=O)n(Cc2ccc(C(=O)NCc3ccccc3Cl)cc2)c(=O)c2ccccc21)Nc1ccc(F)c(Cl)c1,7.9µM*,nt,-2%
CCOc1ccc(CCNC(=O)c2ccc(CSCc3ccccc3C)o2)cc1OCC,?,nt,2%
Cc1nn(-c2ccccc2)c(N2CCCC2)c1/C=N/NC(=S)Nc1ccccc1C(F)(F)F,?,12%,-7%
CN1CCN(C(=O)c2ccc3c(c2)N(Cc2ccc(Cl)cc2)C(=O)c2ccccc2S3(=O)=O)CC1,-3%,nt,-2%
COC(=O)CN1C(=O)CSc2ccc(S(=O)(=O)Nc3ccc(C(C)=O)cc3)cc21,-4%,nt,-1%
Cn1c(=O)c2c(c3ccccc31)OC(=O)CC2c1cccc(F)c1 (stereo not given),3%,nt,-3%
Cn1c(CNC(=O)CSc2nc(-c3ccccc3F)nc3cc(=O)[nH]n23)nc2ccccc21,7%,nt,1%

# Assay outcomes from PubChem BioAssay.
